Measurements from the supplement of paper PMC6522484.
± gives the standard deviation of the averaged measurements.

Columns and labels:
DLD1 [1] = test: cell viability (CellTiter-Glo) relative to plate median (fraction of plate median); higher = more viable cells; conditions: 5 µM; treatment time 24 h; reporter: 7TFP
Outline: (§1)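 Stable lentiviral TCF/Wnt firefly luciferase reporters (7TFP or TCF4/Wnt) were present in the colorectal cancer cell lines used. These cells received library compounds at a final 5 µM for 24 h, and parallel plates were read for firefly luciferase or CellTiterGlo luminescence. Each well was normalised to the plate median, and the value reported is the mean of two independent replicates.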

HCT116 = test: as above; conditions: 5 µM; treatment time 24 h; reporter: TCF4/Wnt
Outline: as §1

SW480 [2] = test: as above; conditions: 5 µM; treatment time 24 h; reporter: 7TFP
Outline: as §1

DLD1 [3] = test: TCF/Wnt firefly luciferase reporter signal relative to plate median (fraction of plate median); higher = higher Wnt reporter signal; conditions: 5 µM; treatment time 24 h; reporter: 7TFP
Outline: as §1

SW480 [4] = test: as above; conditions: 5 µM; treatment time 24 h; reporter: 7TFP
Outline: as §1

Row | Structure (SMILES) | cell viability (DLD1 [1]) | cell viability (HCT116) | cell viability (SW480 [2]) | TCF/Wnt firefly luciferase reporter signal (DLD1 [3]) | TCF/Wnt firefly luciferase reporter signal (SW480 [4])
1 | Cc1cccc(N(C)C(=S)Oc2ccc3ccccc3c2)c1 | 1.07 ± 0.028 | 1.09 ± 0.099 | 0.987 ± 0.018 | 0.897 ± 0.07 | 0.95 ± 0.04
2 | CCOC(=O)n1ccn(C)c1=S | 0.985 ± 0.05 | 1.12 | 1.01 ± 0.035 | 0.9725 ± 0.0021 | 1.04 ± 0.014
3 | COC(=O)/C=C/C(C)=C\C=C\C(C)=C\C=C\C=C(C)\C=C\C=C(C)\C=C\C(=O)O | 1.05 ± 0.057 | 1.05 ± 0.028 | 0.968 ± 0.046 | 0.981 ± 0.042 | 0.997 ± 0.047
4 | CC(C)Oc1ccc2c(=O)c(-c3ccccc3)coc2c1 | 0.972 ± 0.013 | 1.05 ± 0.083 | 1.01 ± 0.021 | 1.24 ± 0.21 | 0.949 ± 0.34
5 | c1ccc2c(c1)CN1CCCC1=N2 | 1.03 ± 0.028 | 1.09 ± 0.24 | 0.998 ± 0.032 | 0.935 ± 0.15 | 0.944 ± 0.064
6 | CC(CCc1ccc(O)cc1)NCCc1ccc(O)c(O)c1 (stereo not given) | 1.01 ± 0.018 | 1.06 ± 0.18 | 1 ± 0.037 | 0.928 ± 0.058 | 1.02 ± 0.088
7 | CCCCOc1cc(CC2CNC(=O)N2)ccc1OC (stereo not given) | 0.999 ± 0.016 | 0.921 ± 0.081 | 0.912 ± 0.011 | 1.015 ± 0.0071 | 1.04 ± 0.19
8 | CCC(=O)NCC[C@@H]1CCc2ccc3c(c21)CCO3 | 1.04 ± 0.021 | 1.15 ± 0.092 | 1.06 ± 0.028 | 0.827 ± 0.037 | 0.91 ± 0.023
9 | CC(=O)Oc1cc(C)c2c(c1C=O)Oc1c(c(C)c(OC(C)=O)c3c1C(OC(C)=O)OC3=O)OC2=O (stereo not given) | 1.025 ± 0.0071 | 0.949 ± 0.039 | 1.04 ± 0.063 | 0.875 ± 0.084 | 1.01 ± 0.099
10 | COc1ccc2c(c1)OCC(Cc1ccc(OC)c(O)c1)C2=O (stereo not given) | 0.937 ± 0.0099 | 0.847 ± 0.043 | 1.09 ± 0.035 | 0.707 ± 0.13 | 0.883 ± 0.047
11 | C=CC1=C(C(=O)O)N2C(=O)[C@@H](NC(=O)/C(=N\O)c3csc(N)n3)[C@H]2SC1 | 0.911 ± 0.11 | 1.04 ± 0.1 | 0.963 ± 0.025 | 0.941 ± 0.052 | 0.969 ± 0.072
12 | CCCCCC1C(=O)CCC1CC(=O)O (stereo not given) | 1.02 ± 0.25 | 1.2 ± 0.18 | 1.105 ± 0.0071 | 1.06 ± 0.099 | 1.04 ± 0.058
13 | CC(C)COCC(CN(Cc1ccccc1)c1ccccc1)N1CCCC1 (stereo not given) | 1.06 ± 0.088 | 1 ± 0.064 | 1.02 ± 0.06 | 0.901 ± 0.084 | 0.937 ± 0.085
14 | CC(=O)NCCc1ccc(O)cc1 [N-Acetyl-tyramine] | 0.951 ± 0.017 | 0.985 ± 0.092 | 0.991 ± 0.0071 | 1.13 ± 0.042 | 1.05 ± 0.035
